DRD3 agonist: qHTS of D3 Dopamine Receptor Agonist: qHTS. D3R DiscoveRx beta-arrestin cells, luminescence, 90 min. D(3) dopamine receptor (Homo sapiens), P35462. hit rate 0.58% among 410,000. max activation, %; in the data active = max activation above about 30%; also: 0% is about no effect
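Agonist-mode cell screen: cells plated at 1500/well and incubated overnight at 37 °C, then exposed to library compounds for 90 min at 37 °C. Detection reagent was added for 30–60 min at room temperature, and luminescence was read.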
D1 antagonist: Antagonist of Human D 1 Dopamine Receptor: qHTS | AID 504652, 2011 | D(1A) dopamine receptor (Homo sapiens), P21728 | hit rate 3.2% among 360,000 | HEK293 TREx D1 cells, calcium flux, dopamine EC80; stronger effect = lower value | activity change, negative = inhibition, % at 10 µM; in the data active = activity change below about -30%; also: % is scaled to controls: 0 for no effect and ±100 for the full control effect
Target sequence (P21728 whole entry, looked up): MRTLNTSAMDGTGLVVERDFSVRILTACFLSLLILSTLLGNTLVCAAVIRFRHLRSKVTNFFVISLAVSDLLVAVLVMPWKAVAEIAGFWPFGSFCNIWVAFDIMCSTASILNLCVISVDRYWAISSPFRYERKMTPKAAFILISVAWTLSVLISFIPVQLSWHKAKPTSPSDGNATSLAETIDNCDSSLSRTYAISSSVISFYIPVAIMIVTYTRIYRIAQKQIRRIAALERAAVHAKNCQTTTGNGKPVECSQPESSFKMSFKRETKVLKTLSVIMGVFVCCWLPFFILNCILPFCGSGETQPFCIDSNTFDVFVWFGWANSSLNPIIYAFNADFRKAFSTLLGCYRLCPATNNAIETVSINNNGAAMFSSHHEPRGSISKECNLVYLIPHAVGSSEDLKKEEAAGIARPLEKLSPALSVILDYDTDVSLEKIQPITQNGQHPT
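Tetracycline-induced HEK293 Trex D1 cells, force-coupled to calcium, dye-loaded; compounds added and read 180 s, then EC80 dopamine added and calcium flux tracked kinetically another 180 s.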
D1 potentiator: Potentiators of Human D1 Dopamine Receptor: qHTS. HEK293 TREx D1 cells, calcium flux, dopamine EC20 potentiation. hit rate 0.036% among 360,000. D(1A) dopamine receptor (Homo sapiens), P21728. potentiation, % at 10 µM; in the data active = potentiation above about 30%; also: 0% is about no effect
D3 antag: qHTS of D3 Dopamine Receptor Antagonist: qHTS; D(3) dopamine receptor (Homo sapiens), P35462; D3R cells, DiscoveRx beta-arrestin luminescence, antagonist mode; stronger effect = lower value; max response, negative = inhibition, %; hit rate 2.5% among 360,000; AID 652054, 2013; in the data active = max response below about -50%; inconclusive = no clear call, values can overlap the other calls; also: % is scaled to controls: 0 for no effect and ±100 for the full control effect
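Cells plated overnight at 1500 cells/well, then exposed to library compounds with dopamine controls for 90 minutes at 37 degrees C. DiscoveRx reagent added for 30–60 minutes at room temperature; luminescence read, quantitative HTS format.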
D1 agonist: Allosteric Agonists of the Human D1 Dopamine Receptor: qHTS; HEK293 T-REx D1 cells, calcium flux, agonist mode; AID 504660, 2011; hit rate 1% among 360,000; D(1A) dopamine receptor (Homo sapiens), P21728; activation, % at 2 µM; in the data active = activation above about 30%; also: 0% is about no effect
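Inducible HEK293 T-REx D1 cells, force-coupled to calcium signalling, were plated at 4000 cells/well with tetracycline and held overnight at 30 C. After no-wash calcium dye loading, compound-evoked calcium rise over 180 s flagged agonists.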
An asterisk follows results filed as active; ? = inconclusive; . = no result given. An excerpt weighted towards active compounds, which were near 6% of everything screened.

SMILES	DRD3 agonist	D1 antagonist	D1 potentiator	D3 antag	D1 agonist
Fc1ccc(-n2cc(CNCCc3ccccn3)c(-c3ccccc3Cl)n2)cc1	-39	18	-4	-86*	34*
COc1ccc(C(=O)CSc2n[nH]c(-c3ccco3)n2)cc1	4	-5	-6	-59*	0
Cc1oc(-c2ccc(Cl)cc2)nc1CN1CCC(C(=O)N2CCc3ccccc3C2)CC1	-12	-17	.	-70*	14
O=[N+]([O-])c1cccnc1S(=O)(=O)c1ccccc1	-9	-17	-12	-74*	3
COCCN(C(=O)COC(=O)/C=C/c1ccco1)c1c(N)n(Cc2ccccc2)c(=O)[nH]c1=O	1	-23	0	13	1
O=C(Nc1cc(S(=O)(=O)N2CCOCC2)ccc1Cl)c1cc2ccccc2o1	4	-48*	-6	16	3
CC1CCN(c2ccc(-c3cccc(NS(=O)(=O)c4ccc(F)cc4F)c3)nn2)CC1	7	-8	-1	.	3
CC12OC1C1(O)CCCC1=CC2=O (stereo unspecified)	.	1	-3	.	2
Cc1cccc(C)c1OCC(=O)NCc1nnc(SCC(=O)NC2CCCCC2)n1C	-7	2	4	-72*	3
CCN(c1ccccc1)S(=O)(=O)c1ccc(C(=O)NCC(c2cccs2)N(C)C)cc1 (stereo unspecified)	-13	-29	-12	-52*	20
CNNC(=S)Nc1cccc(C(F)(F)F)c1	0	3	-1	0	0
Cc1ccc(C)c(-n2cc(CNC(C)Cn3cncn3)c(-c3ccccc3)n2)c1 (stereo unspecified)	0	-10	-1	3	2
O=C(COC(=O)/C=C/c1ccc(C(F)(F)F)cc1)NCc1ccco1	-6	-31*	-7	-6	6
Fc1ccc(NC(=S)NC2CC3CCCC(C2)N3Cc2cccs2)cc1 (stereo unspecified)	-16	4	-1	-54*	9
COc1cc(OC)cc(-c2ncc3ccccn23)c1	-9	-1	5	-58*	-3
O=C(CN1C(=O)CC(c2ccccc2)S(=O)(=O)c2ccccc21)N1CCCC1 (stereo unspecified)	-5	2	2	3	3
COc1ccc(OCC(=O)Nc2cc(-c3nn(C)c(=O)c4ccccc34)ccc2N2CCOCC2)cc1	7	4	-8	10	1
Cc1cc(=O)n(C(NC(=O)c2ccccc2)C(=O)c2ccccc2)cn1 (stereo unspecified)	65*	12	-5	101	-1
COc1cccc(N2CCN(S(=O)(=O)c3ccc(-c4cc(C(F)(F)F)on4)s3)CC2)c1	8	-19	-3	.	3
O=C(NCCS(=O)(=O)N1CCN(c2ccccc2)CC1)C1CCCCC1	-1	.	.	19	.
CN(C)c1ccc(CNC(=O)c2ccc3c(c2)N(C)C(=O)C2CCCCN32)cc1 (stereo unspecified)	-24	2	1	.	-1
C=C(C(=O)Nc1ccccc1)c1ccc(C)cc1	4	-49*	3	-15	4
Cn1cc(CCCC(=O)NCc2ccc(F)cc2)c2ccccc21	-3	4	-8	6	2
CC(=O)c1ccc(S(=O)(=O)N2CCNC(=O)C2)cc1	5	.	.	20	.
CCc1ccccc1NC(=O)c1cc(S(=O)(=O)N2CCC(C)CC2)cn1C	62*	-5	0	.	0
SMILES	DRD3 agonist	D1 antagonist	D1 potentiator	D3 antag	D1 agonist
C=CC1=C(C)C2=CC3=NC(=C(CC(=O)[O-])C4=NC(=C(C)C4=C([O-])[O-])C=c4[n-]c(c(C)c4CC)=CC1=N2)C(CCC(=O)[O-])C3C.[Cu+2].[Na+].[Na+].[Na+] (stereo unspecified)	-20	.	.	.	.
CC(C)CN1CC(COCc2ccccc2)Oc2ccccc2S1(=O)=O (stereo unspecified)	-26	.	.	0	.
O=C(Nc1cccc(C(F)(F)F)c1)C1=CC=CN2CCS(=O)(=O)N=C12	-2	-19	-5	-5	0
O=C(Nc1cccc(Cl)c1)OCCOc1ccccc1	-2	-31*	-5	-1	8
O=C(Nc1ccc(Cl)cc1)Nc1csc([N+](=O)[O-])c1	-11	-45*	-11	-14	19
O=C(c1ccc(F)cc1)C1CCN(Cc2cn[nH]c2-c2ccc(F)cc2)CC1	-10	-24	-10	?	10
Cc1ccc(OCCN2CCNCC2)c([N+](=O)[O-])c1	-11	14	-1	-87*	5
CCCCOc1cccc(C2c3c(-c4cc(C)ccc4O)n[nH]c3C(=O)N2CCOC)c1 (stereo unspecified)	42*	18	1	.	-1
O=C(NC1(C(F)(F)F)C(=O)Nc2c1c(=O)[nH]c(=O)n2CCc1ccccc1)c1ccc(Cl)cc1 (stereo unspecified)	13	-10	2	.	5
C=CCN(c1ccccc1Cl)S(=O)(=O)c1cccc(C(=O)NCCc2ccc(OC)cc2)c1	-4	-32*	-8	-1	3
COc1ccccc1NC(=O)C1=C(C)Nc2c(C(=O)Nc3ccc(F)cc3)cnn2C1c1cccc([N+](=O)[O-])c1 (stereo unspecified)	-5	3	-7	.	1
CC(C)(C)c1ccc(C(=O)NNc2ccc(F)cc2F)cc1	3	-8	-9	-7	2
CCCc1cc(C(=O)OCC(=O)N(CCC)c2c(N)n(Cc3ccccc3)c(=O)[nH]c2=O)sc1C	19	61	40*	-14	24
CC(=O)Nc1nnc2n1CCS2	-12	21	-3	.	1
Cc1ccc(CSCCNS(=O)(=O)c2ccc([N+](=O)[O-])cc2)cc1	4	-20	-2	1	8
O=C(OCC1CCNCC1)c1ccc(F)cc1	-4	.	.	-55*	.
O=C1C2C3C=CC(C3)C2C(=O)N1c1n[nH]c(-c2cccnc2)n1 (stereo unspecified)	1	-10	-1	-16	3
COc1ccccc1CNC(=O)CC(C)C	1	-32*	-7	-9	4
Cc1ccc([N+](=O)[O-])c(OCCN2CCCCCC2)c1	-14	2	-14	-90*	4
COc1cc(/C=C/c2ccc3c(Br)cc(Br)c(O)c3n2)ccc1O	-27	-14	-4	-91*	14
COc1ccc(-c2nc3c(C)cc(Br)cn3c2Cc2ccc(C)cc2)cc1OC	27	.	.	64	.
Cc1cn2c(=O)cc(COc3cccc(NC(=O)c4ccc(C(C)(C)C)cc4)c3)nc2s1	-6	-1	-1	.	1
COc1ccc(CCNC(=O)c2cc(C(=O)c3cc(C)ccc3O)cn(CCc3ccc(OC)cc3)c2=O)cc1	31*	-16	1	67	-1
N#Cc1cccc(S(=O)(=O)N2CCN(c3ccnc4cc(Cl)ccc34)CC2)c1	2	9	-3	14	4
